VP16 counter – inhibits Gal4-VP16 luciferase reporter, ROR gamma counter-screen; 3.5% of 310,000 active; AID 2546; Drosophila S2 Gal4-VP16 UAS-luciferase, luminescence, 20 h; Potency, µM (top dose mostly 53.6 µM), without a hit: at the highest dose activity, negative = inhibition, actives largely listed as inhibitors;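 further: Gal4-VP16 expression switched on by copper sulfate through the metallothionein promoter; potency means the concentration at half of the fitted maximal effect; on the % scale 0 is the no-effect control and ±100 the full control effect; nearly all actives have a fitted effect of over 50% in size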
ELG1 DNA repair – blocks ELG1-dependent DNA repair in HEK293T cells. HEK293T ELG1-luciferase reporter, luminescence, 16 h; DNA damage induced by 5-fluorouridine. Potency, µM (doses to about 46.1 µM), for the others: top-dose activity change, negative = inhibition, usual class: inhibitors. 2.3% of 330,000 active; further: potency means the concentration at half of the fitted maximal effect; on the % scale 0 is the no-effect control and ±100 the full control effect; nearly all actives have a fitted effect of over 55% in size
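Reporter activity after DNA damage by 5-fluorouridine is monitored. Compound-treated cells incubate 16 hr at 37 °C, then ONE-Glo is added for 30 min before luminescence reading.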
BRCA1 expr up – increases BRCA1 expression | 1.1% of 380,000 active | Potency, µM (titrated, usually from 46.1 µM), without a hit: top-dose activation, actives largely listed as activators | MCF7-BRCA1-FFLuc reporter, luminescence, 48 h; response scale: scaled: vehicle 0%, 10 µM genistein 100%; further: potency means the concentration at half of the fitted maximal effect; nearly all actives have a fitted effect of over 80% in size
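First, MCF7-BRCA1-FFLuc cells (2000/well) attach for 2 h; next, compounds are pin-added and incubated 48 h at 37 °C; finally, luciferase reagent is added and luminescence read after 15 min.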
RORgamma inh – blocks mouse ROR gamma transcriptional activity; Drosophila S2 Gal4-RORgamma UAS-luciferase reporter, 20 h; Potency, µM (doses to about 53.6 µM), for inactives: at the top dose activity change, negative = inhibition, most hits filed as inhibitors; 5.4% of 310,000 active; AID 2551; further: potency means the concentration at half of the fitted maximal effect; on the % scale 0 is the no-effect control and ±100 the full control effect; nearly all actives have a fitted effect of over 60% in size
Target sequence (P51450 whole entry, looked up, the tested form may be a part): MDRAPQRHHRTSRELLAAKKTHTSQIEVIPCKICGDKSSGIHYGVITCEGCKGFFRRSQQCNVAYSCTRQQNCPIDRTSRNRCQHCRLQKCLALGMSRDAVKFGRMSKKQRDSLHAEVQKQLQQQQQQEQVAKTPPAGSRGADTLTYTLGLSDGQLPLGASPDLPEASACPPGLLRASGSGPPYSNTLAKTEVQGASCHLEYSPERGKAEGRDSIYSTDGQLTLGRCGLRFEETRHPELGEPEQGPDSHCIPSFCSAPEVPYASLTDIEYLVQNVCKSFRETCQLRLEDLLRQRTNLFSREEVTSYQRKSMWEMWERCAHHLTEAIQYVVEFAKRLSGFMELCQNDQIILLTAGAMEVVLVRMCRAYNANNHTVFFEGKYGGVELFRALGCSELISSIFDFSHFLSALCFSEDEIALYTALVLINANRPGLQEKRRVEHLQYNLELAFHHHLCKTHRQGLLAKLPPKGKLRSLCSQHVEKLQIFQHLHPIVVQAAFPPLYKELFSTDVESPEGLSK
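Luminescence from a UAS-regulated Photinus luciferase reporter in stably transfected Drosophila Schneider cells is measured; decreased signal marks ROR gamma inhibition. Fusion expression is induced by 700 uM copper sulfate for 20 hr.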
p53 reactivation – restores transcriptional activity of mutant p53. H1299 p53-A138V BP100-luciferase reporter, luminescence, 24 h. Potency, µM (titrated, usually from 92.2 µM), without a hit: at the top dose activity change, positive = activation, usual class: activators. 0.063% of 320,000 active. AID 504706; further: potency means the concentration at half of the fitted maximal effect; % of control where 0% means no effect; nearly all actives have a fitted effect of over 45% in size
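p53-null H1299 cells stably carrying temperature-sensitive p53-A138V and a BP100-luciferase reporter were pinned with compounds (4-point, 1:5 series) and held 24 hrs at 37 deg C. Luminescence was read 10 min after detection reagent.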
Giardia killer – kills Giardia lamblia; Giardia lamblia trophozoite viability; activity change, % at 7.66 µM, hits read low; 0.15% of 340,000 active; in the data active means activity change below about -80%; inconclusive means between about -30% and that limit;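 further: parasites exposed to compound for two days anaerobically before the ATP read; on the % scale 0 is the no-effect control and ±100 the full control effect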
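Luminescence from cellular ATP indicates surviving trophozoites (100 cells/well) following 48 hrs anaerobic compound treatment at 37 deg C; signal develops 15-30 min at room temperature.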
* marks the source's active call; other numbers are inactive results; u = inconclusive; x = no result shown; [ ] = dose if it differs, or a comment. In the library only some 7.6% were active in any assay of this set; here they are far more common. Unless noted, the call rests on the fitted dose curve; in most records, active means well fitted curve in the direction sought with a large enough effect; inconclusive means small, poorly fitted or top-dose-only effect, or another doubt; inactive means no such curve, though single readings can be large; an effect the other way counts as inactive or inconclusive.

SMILES	VP16 counter	ELG1 DNA repair	BRCA1 expr up	RORgamma inh	p53 reactivation	Giardia killer
O=C1NN(c2ccc(F)cc2)C(=O)/C1=C\C=C\c1ccco1	u	-1.1%	-2.2%	1.12µM*	u	-8.0
O=C(Cn1cc(S(=O)(=O)c2ccccc2)c(=O)c2cc3c(cc21)OCO3)Nc1ccccc1	x	x	-55.9%	x	x	x
COc1cc(NC(=S)NCCCN(C)C)c(OC)cc1NC(=O)c1ccco1	-2.7%	-3.3%	-7.2%	-3.3%	0.5%	2.5
S=C(NCCC(c1ccccc1)c1ccccc1)Nc1cccc(Cl)c1	15.8µM*	-1.3%	-53.1%	5.01µM*	-7.3%	-15.4
Cc1ccc(-n2ncc3c(NCc4cccnc4)ncnc32)cc1C	u	u	1µM*	-29.2%	u	25.7
COc1ccc(/C=C(/NC(=O)c2ccccc2)C(=O)NCCN2CCOCC2)cc1OC	-2.6%	1.2%	-8.3%	-5.6%	-17.7%	-10.7
Cc1c(Cl)cccc1NC(=O)Nc1cnccn1	-2.8%	6.5%	7.8%	-15.7%	-1.9%	0.9
COc1cc(/C=C/C(=O)Nc2ccc(OC)c(S(=O)(=O)N3CCOCC3)c2)ccc1OC(F)F	x	10.3µM*	-64.2%	x	-1.2%	-27.3
O=C(COc1ccccc1)Nc1nnc(-c2ccc(Cl)s2)o1	20µM*	-0.9%	-1.3%	12.6µM*	2.9%	-9.1
COC(=O)C1=C(C)N(Cc2ccccc2)[C@]23O[C@](C(=O)OC)(C(=O)N2C1c1ccccc1)C1C(=O)N(c2ccccc2)C(=O)C13 (some centres not stated)	2.4%[10 µM]	x	x	-7.0%[10 µM]	x	x
COc1cc(C(=O)O/N=C2\C=CC(=O)C(C)=C2)cc(OC)c1OC	5.62µM*	-14.0%	-18.5%	5.01µM*	-10.5%	1.4
Cc1noc(NS(=O)(=O)c2ccc(NC(=O)c3ccccc3NS(=O)(=O)c3ccc(F)c(F)c3)cc2)c1C	x	x	3.9%	x	x	3.7
CCC1CCCCN1C(=S)NC(=O)c1ccc([N+](=O)[O-])cc1 (configuration not stated)	0.282µM*	2.7%	-9.8%	0.251µM*	3.0%	3.1
COc1ccc(C(=O)/C=C/Nc2cccc(O)c2)cc1	2µM*	u	-5.9%[1.84 µM]	10µM*	u	15.2
O=C(Nc1ccc(Br)cc1)c1cnccn1	9.1%	u	8.91µM*	29.4%	u	-3.5
O=C(CN1C(=O)c2ccccc2S1(=O)=O)c1ccc2c(c1)OCCO2	0.562µM*	u	-86.8%	0.0251µM*	-15.7%	u
CNC(=S)N/N=C/c1c(C)nn(-c2cccc(Cl)c2)c1Cl	1.26µM*	u	6.9%	2µM*	11.9%	27.8
Cc1c(NC(=O)/C(C#N)=C/c2ccc(-c3cc(Cl)ccc3Cl)o2)c(=O)n(-c2ccccc2)n1C	2.9%	18.4µM*	-32.3%	6.8%[10 µM]	-13.9%	12.3
Nc1c(C(=O)N/N=C/c2cccnc2)oc2nc(-c3ccccc3)cc(-c3ccco3)c12	7.4%	7.3µM*	-23.3%	-28.4%	-1.7%	-10.9
COc1cc(NC(=S)Nc2cccc(Cl)c2Cl)c(OC)cc1Cl	u	-4.8%	-1.9%	u	-0.8%	-4.2
COc1ccc2cc(-c3ccon3)ccc2c1	14.3%	u	10µM*	-17.9%	23.4%	15.7
CC(Sc1nnc(N)s1)C(=O)NCc1ccc2c(c1)OCO2 (configuration not stated)	x	12.0%	-16.6%	x	5.1%	14.4
COc1cc(C2CC(=O)N(CC(=O)NCc3ccco3)c3ccccc3S2)cc(OC)c1OC (configuration not stated)	9.6%	u	-6.8%	60.8%	-6.3%	-9.8
COc1ccc(OCc2nc(N)nc(Nc3ccc(C)cc3)n2)cc1	9.7%	22.4%	15.8µM*	6.7%	14.7%	-16.3
CC(C)(C)C1(O)CC(C(F)(F)F)=NN1C(=O)Cc1ccc([N+](=O)[O-])cc1 (configuration not stated)	-7.7%	-26.2%	-36.4%	u	8.0%	-18.0
SMILES	VP16 counter	ELG1 DNA repair	BRCA1 expr up	RORgamma inh	p53 reactivation	Giardia killer
C=C(C)Cn1c(CCn2c3ccccc3c3ccccc32)n[nH]c1=S	1µM*	-7.4%	-23.0%	u	-6.5%	-8.7
COc1ccc(CNC(=S)Nc2ccccc2Cl)cc1	u	7.2%	32.1%	17.8µM*	x	-11.8
CCC(C)c1ccccc1NC(=O)COC(=O)c1ccc2[nH]c3c(c2c1)CCCC3 (configuration not stated)	20µM*	20.6µM*	-79.6%	5.6%	2.2%	-2.6
CC(C)NC(=O)CS(=O)(=O)c1ccccc1	-12.2%	-0.4%	3.2%	-13.1%	7.2%	10.7
COc1ccc(C(=O)O)c(O)c1OC	-3.6%	x	x	5.5%	x	x
COC(=O)C(Cc1ccc(O)cc1)NC(=O)CCc1ccco1 (configuration not stated)	-1.5%	8.8%	-9.2%	-8.8%	1.7%	-5.1
COc1cc(CCC(=O)Nc2ccc(C)c(S(=O)(=O)N(C)C)c2)cc(OC)c1OC	-4.6%	9.2µM*	-45.1%	2.7%	3.1%	9.1
O=C(Nc1ccc(-n2cnnn2)cc1)c1cc(S(=O)(=O)N2CCCC2)ccc1Cl	x	u	-23.8%	x	7.5%	2.6
CCOc1ccc(NC(C)=O)cc1	-3.2%	13.3%	-14.2%	0.2%	9.6%	4.5
S=c1[nH]nc(CSCc2ccccc2Cl)n1C1CCCCC1	u	u	-19.0%	0.501µM*	-1.0%	-8.6
Cc1cc(SCC(=O)N(CC(C)C)c2c(N)n(CC(C)C)c(=O)[nH]c2=O)nc2ccccc12	x	2.8%	-13.7%	x	-1.7%	22.1
COc1cccc(NC(=O)CSc2nc3ccccc3nc2N2CCCC2)c1	4.8%	u	-5.0%	-20.7%	13.5%	-17.7
CC(=O)Nc1ccc(S(=O)(=O)n2cnc3cc(C)c(C)cc32)cc1	11.2µM*	u	-8.5%	2.9%	0.7%	2.9
Cn1c(=O)c(NC2CCCCC2)c2c3c(cccc31)C(=O)c1ccccc1-2	2.0%	18.3µM*	-47.6%	-11.2%	-1.6%	9.3
COc1ccc(S[C@@H](CCN2CC[C@H](NC(=O)OCc3ccccc3)CCC2=O)c2ccccc2)cc1	x	18.3µM*	-51.6%	x	10.8%	16.9
CCCCN(CC)S(=O)(=O)c1c(C)[nH]c(=O)[nH]c1=O	-8.0%	-2.0%	-29.2%	0.3%	0.6%	4.3
O=S(=O)(c1cccc(C(F)(F)F)c1)N1CCC(c2nc3ccccc3[nH]2)CC1	-7.3%	-12.1%	-34.9%	-0.9%	3.4%	-26.7
COc1ccc(OC)c(-n2c(=S)[nH]c3cc(C(=O)N4CCN(c5ccccc5)CC4)ccc3c2=O)c1	-8.9%	u	-2.5%	11.2µM*	1.2%	1.8

Source: PubChem (National Center for Advancing Translational Sciences (NCATS))
